Results on 27 molecules are retold here after PubChem BioAssay AID588492 (Sanford-Burnham Center for Chemical Genomics, 2011).

Hit rate of the full screen: of about 360,000 compounds, about 2,300 (0.64%) were called active. Only a selection was taken, and actives are over-represented in it overall. A number with no mark means an inactive call.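 Rule for the calls: active = compounds giving at least 50% protection of heart cells from peroxide-induced death in the single-dose screen, raw or plate-pattern-corrected value; inactive = the rest.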

A short description of the assay: H9c2 cardiomyocyte survival under peroxide injury – uHTS, H9c2 cells, ATPLite luminescence, primary screen (AID 588492).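 Note: 0% = DMSO wells with peroxide and 100% = DMSO wells without peroxide.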 The following applies: H9c2 cardiomyocytes, 2 h, at 20 µM, stronger effect = higher value. In general terms: ATP-based viability assays read luminescence as a measure of living cells.
In the case of `O=C(CSCc1c(Cl)cccc1Cl)NN1C(=O)c2ccccc2C1=O`, the protection from H2O2 cell death is 5.5%.
The same measure for `CCOc1ccc2[nH]c(=O)c(CN(CCCO)S(=O)(=O)c3ccc(F)cc3)cc2c1`: 18.6%; for `COC(=O)C1=C(C)NC(=O)/C1=C/c1ccc(CNS(=O)(=O)c2ccc(C)cc2)o1`: 2.9%.
For `N#C/C(=C\c1ccc(O)c(O)c1)C(=O)NCc1ccccc1` the value was 55.9% (active); for `CC1CCN(S(=O)(=O)c2nnc(NC(=O)COc3ccccc3F)s2)CC1`, -6.3%.
As to `CCCc1c(C)nc2scc(-c3ccc(Cl)cc3)n2c1=O`, the protection from H2O2 cell death was -0.2%.
Take `COc1ccccc1NS(=O)(=O)c1ccc(C)c(C(=O)NNC(=O)c2csc(N3CCOCC3)n2)c1`: the protection from H2O2 cell death was 8.3%.
With `Cc1ccc(S(=O)(=O)NCC2CCC(C(=O)N3CCOCC3)CC2)cc1` (configuration not stated), the protection from H2O2 cell death is 3.4%.
On to `Cn1c(C(=O)NCCc2ccsc2)cc2c(=O)n(C)c3ccccc3c21`, for which the protection from H2O2 cell death is 96.5% (active).
As for `CCn1c(C(O)c2cc(OC)ccc2OC)nc2ccccc21` (configuration not stated), the protection from H2O2 cell death was -3.6%.
On to `COc1ccc(-c2ccc(C(=O)NC(C)C)c3occc23)c(C)c1`, for which the protection from H2O2 cell death is 5.9%.
For `O=C(c1cccnc1)N1CCN(S(=O)(=O)c2cccs2)CC1` the value was 10.1%.
Turning to `COc1ccc(S(=O)(=O)NCCc2cc3ccc(C)c(C)c3[nH]c2=O)cc1`, the protection from H2O2 cell death is -9.7%.
With `Clc1ccc(C2=CSC3=Nc4cccc5cccc(c45)N23)cc1`, the protection from H2O2 cell death was -4.9%.
For `CCN1CCN(C(c2cccnc2)c2cc(Cl)c3cccnc3c2O)CC1` (configuration not stated) the value was 64% (active); for `COc1cccc(/C=C/C(=O)OCC(=O)N2CCN(c3ccccc3)CC2)c1`, 2%.
As to `c1ccc(-c2cc(-c3nnc4sc(-c5ccccn5)nn34)[nH]n2)cc1`, the protection from H2O2 cell death is 63.3% (active).
As to `CN(C)CCN1CCN(c2cc(-c3cccc(Cl)c3)nc3ccnn23)CC1`, the protection from H2O2 cell death is 19.8%.
For the molecule `COC(=O)c1ccc(C(NC(=O)OCc2ccccc2)/C(C)=C/[C@@H](C)C(=O)NCc2ccc(OC)c(OC)c2)cc1` (some centres not stated), the protection from H2O2 cell death was 52% (active).
For `Oc1ccccc1C=NC1CCCCC1N=Cc1ccccc1O` (configuration not stated) the value was 7.8%; for `Cc1nccn1-c1ccc(NC(=O)[C@H]2O[C@@H](n3cnc4c(N)ncnc43)[C@H](O)[C@@H]2O)cc1`, 4.5%; for `O=C1NC[C@@H](c2ccccc2)OC(=O)[C@H](Cc2ccc(F)cc2)CC/C=C/C[C@H]1CC(=O)N(CCO)Cc1ccccc1`, 61.8% (active).
For `CCC1(CC)NC(=O)N(CC(=O)OCC(=O)c2cc(C)c(C)cc2C)C1=O` the value was 4.7%.
With `CCOCCCNC(=O)C(NC(=O)c1ccc(=O)[nH]c1)c1ccc(Cl)cc1` (configuration not stated), the protection from H2O2 cell death was -7.9%.
As to `Cc1ccc(C)c(NC(=O)CSc2nc3c(oc4ccccc43)c(=O)n2-c2ccccc2)c1`, the protection from H2O2 cell death was -6.4%.
Consider `COc1ccc(C(=O)NNC(=O)c2cc(C)[nH]n2)cc1`, for which the protection from H2O2 cell death is 7.7%.
Consider `Cc1ccc(Cl)cc1NC(=O)C1CCCN(c2cnccn2)C1` (configuration not stated), for which the protection from H2O2 cell death is 1.6%.
